Data reported in PubChem BioAssay AID1445 (SRMLSC, 2008).
Screen size: about 220,000 compounds; about 910 (0.41%) were called active.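 Rule for the calls: active = primary inhibition above the hit cutoff, then over 50% inhibition at one or more dose response concentrations (cut at about 23% in these data, passing the limit was not always enough); inconclusive = conflicting primary data, or primary hits not chosen for dose response; inactive = low primary inhibition, or under 50% at every dose.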 What follows is part of a selection rich in actives, with near analogues and random picks from the rest. Entries with a potency or affinity are not part of this list.

These compounds were tested against Aminopeptidase N (Plasmodium falciparum (isolate 3D7)) (UniProt O96935) (assay: P. falciparum M1AAP inhibitors, biochemical, fluorogenic H-Leu-NHMec substrate, 1536-well (AID 1445;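 note: plate controls were DMSO full reaction for no effect and no enzyme background for full effect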)). Conditions: recombinant M1AAP, H-Leu-NHMec fluorogenic kinetic assay; at 30 µM, stronger effect = higher value unless noted.
Sequence of Aminopeptidase N (Plasmodium falciparum (isolate 3D7)) (O96935 whole entry, looked up): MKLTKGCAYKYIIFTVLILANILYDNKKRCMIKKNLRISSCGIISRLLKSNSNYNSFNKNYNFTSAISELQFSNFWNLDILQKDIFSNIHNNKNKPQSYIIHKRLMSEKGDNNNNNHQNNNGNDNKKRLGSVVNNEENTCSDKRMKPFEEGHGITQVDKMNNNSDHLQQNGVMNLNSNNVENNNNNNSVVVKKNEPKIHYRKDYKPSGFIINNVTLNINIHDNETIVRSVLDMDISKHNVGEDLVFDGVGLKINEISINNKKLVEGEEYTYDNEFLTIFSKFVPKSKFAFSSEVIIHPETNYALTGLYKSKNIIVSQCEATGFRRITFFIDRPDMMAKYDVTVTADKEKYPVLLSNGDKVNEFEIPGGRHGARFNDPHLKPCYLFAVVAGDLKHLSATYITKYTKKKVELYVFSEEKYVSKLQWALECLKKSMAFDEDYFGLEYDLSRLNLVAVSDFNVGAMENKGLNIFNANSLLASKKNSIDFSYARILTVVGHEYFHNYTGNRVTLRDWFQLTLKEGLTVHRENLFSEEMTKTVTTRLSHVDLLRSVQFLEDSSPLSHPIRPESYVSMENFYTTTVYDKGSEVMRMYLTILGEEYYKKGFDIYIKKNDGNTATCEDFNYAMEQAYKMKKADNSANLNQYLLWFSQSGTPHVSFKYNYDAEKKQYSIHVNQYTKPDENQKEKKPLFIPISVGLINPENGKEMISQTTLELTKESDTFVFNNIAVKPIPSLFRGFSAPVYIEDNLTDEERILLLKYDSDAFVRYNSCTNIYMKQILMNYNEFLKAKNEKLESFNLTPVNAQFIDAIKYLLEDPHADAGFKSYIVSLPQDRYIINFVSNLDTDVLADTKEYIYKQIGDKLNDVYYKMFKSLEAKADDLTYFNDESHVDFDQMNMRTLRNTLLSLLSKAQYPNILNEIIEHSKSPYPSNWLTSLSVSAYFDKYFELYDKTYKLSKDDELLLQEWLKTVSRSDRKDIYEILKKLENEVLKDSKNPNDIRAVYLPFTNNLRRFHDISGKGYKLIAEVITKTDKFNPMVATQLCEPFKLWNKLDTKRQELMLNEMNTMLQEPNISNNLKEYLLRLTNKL
`NS(=O)(=O)c1ccc(CCNC(=O)c2ccc(S(=O)(=O)N3CCCCC3)cc2)cc1` was tested, and the inhibition was 15.2% (inactive). In the case of `CCNC(=S)NNC(=O)c1ccncc1`, the inhibition is reported as 0.26% (inactive). For `Cc1cnc(C)c(N2CCC(C(=O)NCc3cccs3)CC2)n1`, the inhibition was 3.94% (inactive). For `COc1ccc(N=C2SC(CC(=O)Nc3ccc(F)cc3)C(=O)N2Cc2ccco2)cc1` (stereo unspecified), the inhibition was 5.55% (inactive). For `COC(=O)C1=NN(C(=O)c2cccc(Cl)c2)C(O)(C(C)(C)C)C1` (stereo unspecified), the inhibition was 33.3% (inactive). With `Cc1c(Cl)cccc1NC(=O)CCC(=O)N/N=C/c1ccc[nH]1` the inhibition was 6.91% (inactive). In the case of `COC(=O)Nc1ccc(=O)n(Cc2c(Cl)cccc2Cl)c1`, the inhibition is reported as 4.71% (inactive). `CC(=O)c1ccccc1OC(=O)c1c(F)cccc1F` was tested, and the inhibition was 3.59% (inactive). In the case of `CC(C)COC(=O)N(C)c1ccc(C(O)(C(F)(F)F)C(F)(F)F)cc1`, the inhibition is reported as 11.6% (inactive). With `COc1cccc(OC)c1C(=O)Nn1c(C2CCC2)nc2ccccc2c1=O` the inhibition was 1.68% (inactive). In the case of `NC(N)=Nc1nc(-c2ccccc2)c2ccccc2n1`, the inhibition is reported as 5.22% (inactive). With `CCCNS(=O)(=O)c1ccc(OCC(=O)NCCC2=CCCCC2)cc1` the inhibition was 7.1% (inactive). With `CCc1cc2c(=O)c(-c3nc4ccccc4n3C)c(COCC(=O)O)oc2cc1O` the inhibition was 6.97% (inactive). In the case of `Cc1ccc(C(=O)NC(=S)Nc2ccc(CN3CCCCC3)cc2)c(C)c1`, the inhibition is reported as 5.24% (inactive). With `COc1cc(C2C(C#N)=C(N)Oc3n[nH]c(-c4cccnc4)c32)cc(Br)c1O` (stereo unspecified) the inhibition was 17.3% (inactive). In the case of `CCOC(=O)COc1ccc(/C=C/[N+](=O)[O-])c(OCC(=O)OCC)c1`, the inhibition is reported as 1.07% (inactive). `Cc1nc2ccccc2c(=O)n1NC(=O)C1CCCCC1` was tested, and the inhibition was 0.92% (inactive). `CC1=CN2C(=N)/C(=C/c3ccco3)C(=O)N=C2S1` was tested, and the inhibition was 11% (inactive). `CCOc1ccc(C2CC(=O)NC3=C2C(=O)CCC3)cc1Cl` (stereo unspecified) was tested, and the inhibition was 1.99% (inactive). With `N=C1S/C(=C\c2ccco2)C(=O)N1c1ccc2c(c1)OCO2` the inhibition was 10% (inactive). In the case of `O=C(CN1c2ccccc2Sc2ccccc21)NNC(=O)Nc1ccc(Cl)c(Cl)c1`, the inhibition is reported as 0.08% (inactive). `O=C(NCc1ccco1)C1CCCN(S(=O)(=O)c2cccc3nsnc23)C1` (stereo unspecified) was tested, and the inhibition was 5.11% (inactive). With `COc1ccc(-n2c(SCC(=O)NCCC(C)C)nc3ccsc3c2=O)cc1` the inhibition was -0.48% (inactive). `O=C(Nc1cccs1)Nc1ccc(Br)cc1F` was tested, and the inhibition was 5.12% (inactive). For `CCOC(=O)c1c(NC(=O)CSc2nnc(-c3ccccc3)n2CC)sc(C(C)=O)c1C`, the inhibition was 5.61% (inactive). For `Cc1ccc(-c2nc3ncccc3o2)cc1NC(=S)NC(=O)c1ccco1`, the inhibition was 4.38% (inactive). With `O=S(=O)(c1ccc2ccccc2c1)N1CCN(C(=S)Nc2ccc(F)cc2)CC1` the inhibition was 3.26% (inactive). With `CC(C)(O)C(=O)N=Nc1c(O)[nH]c2ccccc12` the inhibition was 1.86% (inactive). `CCOC(=O)Cc1nnc(NC(=O)C(CC)Sc2nnc3c4ccccc4n(C)c3n2)s1` (stereo unspecified) was tested, and the inhibition was 23.4% (active). For `O=C(NCc1ccccc1)C1CCCN(S(=O)(=O)c2cccc3nonc23)C1` (stereo unspecified), the inhibition was 34.1% (inactive). For `Cc1ccc(S(=O)(=O)N2CCN(C(=O)CC(C)(C)C)CC2)cc1`, the inhibition was 3.77% (inactive). `C=C(C)COc1ccc2c(C)c(CC(=O)OC)c(=O)oc2c1C` was tested, and the inhibition was 13.3% (inactive). In the case of `COc1cccc(-c2nnc(SCN3C(=O)c4ccccc4C3=O)n2C)c1`, the inhibition is reported as -1.36% (inactive). With `CCCCCc1nc2sc3c(c2c(=O)n1NC(=O)c1ccc([N+](=O)[O-])cc1)CC(C)(C)OC3` the inhibition was 4.81% (inactive). In the case of `CSc1ncc(Cl)c(C(=O)Nc2nnc(SC/C=C/c3ccccc3)s2)n1`, the inhibition is reported as 30% (inactive). `CCOC(=O)CC(NC(=O)c1ccc(C)cc1)c1ccc(OC)cc1` (stereo unspecified) was tested, and the inhibition was 5.77% (inactive). For `O=C(Nc1ccc(-n2cnnn2)cc1)C1CCCN1C(=O)NC1CCCCC1` (stereo unspecified), the inhibition was 3.93% (inactive). `CCC(C)NC(=O)CSc1nc(-c2cccs2)cc(C(F)(F)F)n1` (stereo unspecified) was tested, and the inhibition was 18.3% (inactive). With `CCOc1ccc(NS(=O)(=O)c2ccc3[nH]c(=O)c(=O)[nH]c3c2)cc1` the inhibition was 10.4% (inactive). `O=c1oc2ccccc2nc1/C=C(O)/C=C\c1ccccc1` was tested, and the inhibition was 5.28% (inactive). For `CCN(CCO)c1nc(SC)nc2c1sc1nc(-c3ccco3)c3c(c12)CCC3`, the inhibition was 20% (inactive). With `COc1ccc(/C=C/c2cc(C(F)(F)F)[nH]c(=O)n2)cc1OC` the inhibition was 10.6% (inactive). With `O=C1c2ccccc2C(=O)N1Cc1nc2ccccc2o1` the inhibition was 13% (inactive). With `O=C1CS/C(=C/C(=O)c2ccccc2)N1` the inhibition was 25.3% (active). For `Nn1c(SCC(=O)Nc2cc(S(=O)(=O)N3CCOCC3)ccc2Cl)nnc1-c1cccnc1`, the inhibition was 6.37% (inactive). In the case of `COc1ccccc1-c1c(NC(=O)c2ccco2)n(C)c2ccccc2c1=O`, the inhibition is reported as 5.76% (inactive).
